Out of some 13,000 compounds screened, about 3,200 (25%) showed an effect of 50% or more. This is one part of the list.
System: P. falciparum stage V gametocytes
Parameters: BacTiter-Glo ATP luminescence viability of purified stage V gametocytes in 384-well plates, per cent inhibition versus DMSO
Conditions: 48 h, 5 µM; inhibitor

Row | SMILES | % Inhibition
1 | CC(C)(NCc1ccc(OC(F)(F)F)cc1)c1nc(-c2ccc(Cl)c(O)c2)c(-c2ccncc2)[nH]1 [TCMDC-140709] | -27.3%
2 | N#Cc1cccc(C(O)C2CN(CCC3CCCCC3)CCC2(O)c2ccccc2)c1 (stereo not drawn) [TCMDC-131999] | -28.27%
3 | O=C(Nc1ccc(Cl)cc1)c1cccc(S(=O)(=O)NC2CCN(CC3CCCCC3)C2)c1 (stereo not drawn) [TCMDC-132483] | -5.409%
4 | Cc1cc(NC(=O)NCCN2CCC(NC(=O)c3ccc(C(F)(F)F)cc3)CC2)c2ccccc2n1 [TCMDC-136174] | -43.73%
5 | O=C(/C=C/c1ccc(Cl)c(Cl)c1)NCCCCN1CCCN(C(=O)Nc2ccc(Cl)c(Cl)c2)CC1 [TCMDC-135932] | 87.86%
6 | COc1ccc2c(-c3ccccc3)noc2c1 [TCMDC-123782] | 15.72%
7 | CCc1c(C)c2ccc3c(c2oc1=O)CN(CCc1ccc(F)cc1)CO3 [TCMDC-125082] | 34.69%
8 | Cc1cc(N(C)C)nc(Nc2ccc(NC(=O)c3ccc(F)cc3)cc2)n1 [TCMDC-124723] | 5.364%
9 | C#C[C@H]1O[C@@H](n2cnc3c(Nc4cc(Br)cc(C(F)(F)F)c4)ncnc32)[C@H](O)[C@@H]1O [TCMDC-135185] | 10.32%
10 | Cc1cccn2c(=O)c3cc(C(=O)NCCN4CCOCC4)c(=N)n(CCc4ccccc4)c3nc12 [TCMDC-124570] | 5.032%
11 | CNCCNCc1cccc(-c2cccc(-c3nc4ccc(C(F)(F)F)cc4[nH]3)c2)c1 [TCMDC-132827] | 52.85%
12 | Clc1ccc(-c2cc3c(NCc4ccncc4)nccc3s2)cc1 [TCMDC-135202] | 11.9%
13 | CC(Cl)=CCc1c(C)[nH]c2c(ccc3ccccc32)c1=O [TCMDC-124085] | 30.93%
14 | Cc1cc(N2CCC(NS(=O)(=O)c3ccccc3)CC2)nc(Nc2cccc(C#N)c2)n1 [TCMDC-134213] | 22.13%
15 | COC(=O)c1c(NC(=O)c2cccc(C(F)(F)F)c2)sc2c1CCN(Cc1ccccc1)C2 [TCMDC-125828] | -72.37%
16 | C[C@H](Cc1ccc(Oc2ccc(C[C@@H](C)NC[C@H](O)c3cccc(Cl)c3)cc2)cc1)NC[C@H](O)c1cccc(Cl)c1 [TCMDC-131560] | 108%
17 | Cn1cc(-c2ccccc2C(=O)O)c(=O)c2cc(Cl)ccc21 [TCMDC-123861] | 6.577%
18 | O=C(Cc1ccccc1)NC(CCN1CCC(N(C2CC2)S(=O)(=O)c2cccc(C(F)(F)F)c2)CC1)c1ccc(Cl)c(Cl)c1 (stereo not drawn) [TCMDC-141710] | 20.7%
19 | Cn1c(=N)n(CC(=O)N2CCc3ccc(Cl)cc3C2Cc2ccc(Cl)c(Cl)c2)c2ccccc21 (stereo not drawn) [TCMDC-138699] | 109.1%
20 | O=C(Nc1ccc(Cl)cc1Cl)N[C@H]1CCN(CCCCCNC(=O)C2CC2c2ccc(Cl)c(Cl)c2)C1 (stereo partly drawn) [TCMDC-136268] | -5.844%
21 | COc1ccc2nccc([C@@H](O)CN3CCC(NCc4cc5cc(OC(F)(F)F)ccc5[nH]4)CC3)c2c1 [TCMDC-140692] | 96.42%

Row | SMILES | % Inhibition
22 | O=C(O)C(F)(F)F.OCC1CCN(Cc2ccc(-c3ccc(-c4nc5cc(C(F)(F)F)ccc5[nH]4)s3)cc2)CC1 [TCMDC-133120] | 54.7%
23 | O=C(NCCN1CCC(c2ccncc2)CC1)c1cccc(Nc2nccc(Nc3ccc(Oc4ccccc4)cc3)n2)c1 [TCMDC-138607] | -52.85%
24 | O=C(NCCCCN1CCC(c2ccc3ccccc3c2)CC1)c1ccc(NC(=O)c2ccc(Cl)cc2)cc1 [TCMDC-138378] | -9.216%
25 | O=C(CCCCCNC(=O)c1ccc(O)c(-c2ccc(Cl)c(Cl)c2)c1)NCCc1ccc(Cl)c(Cl)c1 [TCMDC-140870] | 6.745%
26 | O=c1cc(NCCCNCc2cc(C(F)(F)F)ccc2F)[nH]c2ccccc12 [TCMDC-139423] | -83.26%
27 | O=C(c1cccc(-c2noc(C(F)(F)F)n2)c1)N1CCN(c2nsc3ccccc23)CC1 [TCMDC-132425] | -18.4%
28 | N#Cc1ccc(NC(=NCc2ccc(Cl)cc2Cl)Nc2cccc(Cl)c2Cl)c(O)c1 [TCMDC-140224] | -0.417%
29 | COc1nc2c(CCN3CC[C@H](NCc4ccc5c(c4)NC(=O)CO5)[C@H](O)C3)c(Cl)cnc2cc1F [TCMDC-135805] | -8.55%
30 | O=C(Nc1cccc(-c2cccc(-c3nc4ccc(C(F)(F)F)cc4[nH]3)c2)c1)c1ccoc1 [TCMDC-136844] | 9.594%
31 | Nc1c2ccccc2nc2cc(Cl)ccc12 [TCMDC-141999] | 16.16%
32 | CCOC(=O)NOC(C(=O)O)c1ccccc1 (stereo not drawn) [TCMDC-131406] | -4.765%
33 | Cc1ccc(C(=O)Nc2ccc(OC3CCN(CCC(C)C)C3)c(Cl)c2)cc1 (stereo not drawn) [TCMDC-133983] | 31.29%
34 | CCOc1c(CNCCCNc2nc3ccccc3[nH]2)cc(Br)cc1OC [TCMDC-140089] | 52.36%
35 | O=C(NC1CCN(CCN2CCC(c3cn(CCO)c4ccccc34)CC2)CC1)c1ccc(-c2ccc(C(F)(F)F)cc2)cc1 [TCMDC-138871] | 111.6%
36 | COc1cccc(NC(=O)Nc2ccc(Nc3nc(C)cc(N4CCCC4)n3)cc2)c1 [TCMDC-124957] | -12.57%
37 | FC(F)(F)c1ccc2nccc(NN=Cc3cccnc3)c2c1 [TCMDC-142021] | -27.85%
38 | C[C@H](CNc1ccnc(Nc2ccc3[nH]c(=O)[nH]c3c2)n1)c1ccccc1 [TCMDC-136804] | -43.48%
39 | O=C(Nc1ccc(Cl)cc1)Nc1ccc2nonc2c1 [TCMDC-124586] | -84.09%
40 | CCN(CC)CCCC(C)Nc1ccnc2ccc(-c3ccccc3)cc12 (stereo not drawn) [TCMDC-123952] | 41.59%
41 | COc1cc(NC(=O)/C=C/c2ccccc2OC(F)(F)F)cc(OCCN2CCC(O)(c3ccccc3)CC2)c1 [TCMDC-140935] | -5.416%
42 | O=C(NCCCCN1CCC(c2c[nH]c3ccc(-c4ccccc4)cc23)CC1)c1ccc(-c2ccccc2)cc1 [TCMDC-139064] | 108.8%

Reference: PMC4552634, “A New Set of Chemical Starting Points with Plasmodium falciparum Transmission-Blocking Potential for Antimalarial Drug Discovery” (PLoS ONE, 2015)
